In PubChem BioAssay one finds composite z-score, composite Z-score and z-score data, which are given here for six compounds.

The target of one test is Albumin (Bos taurus) (UniProt P02769). The test is described as follows: compounds binding labelled BSA control protein – biochemical, small-molecule microarray, Alexa647 label, 635/667 nm fluorescence, artefact control for SMM control protein annotation, profiling panel (AID 1118).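 Further: score merges 667 nm emission intensity and signal-to-noise per printed compound spot.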 The note with it: BSA-A647 binding, fluorescence 635 nm, higher = more signal.
Chain of Albumin (Bos taurus) (P02769 whole entry, looked up): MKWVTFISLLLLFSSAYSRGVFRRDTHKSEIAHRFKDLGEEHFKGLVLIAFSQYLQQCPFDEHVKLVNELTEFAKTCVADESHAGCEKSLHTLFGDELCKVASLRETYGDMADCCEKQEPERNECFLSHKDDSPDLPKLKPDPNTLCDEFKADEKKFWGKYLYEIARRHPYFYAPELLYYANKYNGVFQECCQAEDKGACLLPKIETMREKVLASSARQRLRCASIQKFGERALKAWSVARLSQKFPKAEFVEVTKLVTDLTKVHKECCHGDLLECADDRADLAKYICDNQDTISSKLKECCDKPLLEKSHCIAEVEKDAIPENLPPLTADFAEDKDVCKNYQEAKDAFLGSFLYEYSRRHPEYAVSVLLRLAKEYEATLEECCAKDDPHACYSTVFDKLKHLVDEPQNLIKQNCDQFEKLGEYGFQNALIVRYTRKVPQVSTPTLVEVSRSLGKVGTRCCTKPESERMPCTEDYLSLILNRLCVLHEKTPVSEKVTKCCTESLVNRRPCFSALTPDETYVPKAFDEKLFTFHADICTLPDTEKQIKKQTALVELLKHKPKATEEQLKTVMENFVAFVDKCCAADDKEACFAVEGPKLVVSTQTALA
A short description of test [1]: probe aXIP binding to arrayed compounds – biochemical, NeuroSMM set, 635/667 nm fluorescence, primary screen (AID 1119).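 Further: probe is the protein aXip251-270 applied at 1 µg/mL to compound-printed slides; binding of probe to printed compounds measured as 667 nm fluorescence plus signal to noise.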 As to conditions: small-molecule microarray, higher = more signal, called active from +8 up or from −8 down.
A short description of test [2]: probe aNOTCH3 binding on compound microarray – biochemical, small-molecule microarray, 635/667 nm fluorescence, primary screen (AID 1120).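 Further: probe is a biotin-tagged antibody raised against NOTCH3 rather than NOTCH3 protein; score merges spot fluorescence near 667 nm with spot signal to noise.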 As to conditions: higher = more signal.
A short description of test [3]: probe aNOTCH2 binding on compound microarray – biochemical, small-molecule microarray, 635/667 nm fluorescence, primary screen (AID 1121).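 Further: score merges feature fluorescence read at 667 nm with its signal to noise.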 The note with it: higher = more signal.
For test [4], the target named is Carbonic anhydrase 2 (Homo sapiens) (UniProt P00918). The test is described as follows: compounds binding carbonic anhydrase 2 – biochemical, small-molecule microarray, Alexa647-labelled CAII, profiling panel (AID 1122). The note with it: CAII-A647 binding fluorescence, higher = more signal.
Test [5] in a line: COS7 lysate on small-molecule microarray, probe aHis, 635 nm (AID 1123).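 Further: z-score combines 667nm fluorescence intensity with signal-to-noise per printed compound spot.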 As to conditions: COS7 cell lysate, fluorescence, higher = more signal.
A short description of test [6]: probe aLAP1 signal on lysate-treated microarray – cell lysate, small-molecule microarray, COS7 lysate, primary screen (AID 1124).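 Further: lysate comes from COS7 cells expressing LAP1 and is applied at 0.3 µg/mL; score merges spot fluorescence near 667 nm with signal-to-noise over triplicate slides.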 The note with it: probe aLAP1, fluorescence, higher = more signal.
A further test relates to Sam68 (KHDRBS1). The test is described as follows: compounds binding KHDRBS1 protein – biochemical, small-molecule microarray, 635 nm fluorescence, primary screen (AID 1125).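 Further: score merges 667 nm channel intensity with signal to noise over triplicate slides.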 The note with it: higher = more signal.
The test system of test [7] is Chordin-like protein 2 (CHRDL2). The test is described as follows: compounds binding chordin-like 2 – biochemical, small-molecule microarray, 635 nm fluorescence, primary screen (AID 1126).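 Further: printed compound slides probed with Chrdl2 protein at 4 µg/mL for 1 h at 4 C; score merges 667 nm emission intensity with signal to noise over three replicate slides.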 As to conditions: fluorescence 635 nm, higher = more signal.
The target of test [8] is Concanavalin-A (Canavalia ensiformis) (UniProt P02866). The test is described as follows: compounds binding concanavalin A lectin – biochemical, small-molecule microarray, Alexa647 label, 635 nm, artefact control for SMM control protein annotation, primary screen (AID 1127).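 Further: z combines 667 nm emission intensity with signal-to-noise across three replicate slides.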 The note with it: ConA-A647 binding fluorescence, higher = more signal.
Chain of Concanavalin-A (Canavalia ensiformis) (P02866 whole entry, looked up): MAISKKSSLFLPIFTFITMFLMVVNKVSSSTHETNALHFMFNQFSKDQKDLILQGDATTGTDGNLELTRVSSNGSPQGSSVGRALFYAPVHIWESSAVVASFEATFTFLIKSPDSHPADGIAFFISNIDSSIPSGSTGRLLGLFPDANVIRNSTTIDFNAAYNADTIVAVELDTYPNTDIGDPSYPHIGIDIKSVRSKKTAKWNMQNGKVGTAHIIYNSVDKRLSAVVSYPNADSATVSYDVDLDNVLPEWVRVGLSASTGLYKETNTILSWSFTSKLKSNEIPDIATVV
Test [9] in a line: compounds binding Alexa647 anti-His antibody – biochemical, small-molecule microarray, 635 nm fluorescence, artefact control for SMM control protein annotation, primary screen (AID 1128).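 Further: score merges feature fluorescence with signal-to-noise for each printed compound spot.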 As to conditions: higher = more signal.
Test [10] relates to Human papillomavirus type 1a E7 protein (residues 1-88). The test is described as follows: HPV1a E7 small-molecule binders, primary screen, biochemical, small-molecule microarray, residues 1-88, 635 nm (AID 1129). As to conditions: small-molecule microarray binding, fluorescence 635 nm; higher = more signal.
Test [11] deals with Focal adhesion kinase 1 (Homo sapiens) (UniProt Q05397). The test is described as follows: PTK2 protein binding on printed compound slides – biochemical, small-molecule microarray, 635/667 nm fluorescence, BSA, DTT, primary screen (AID 1130).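 Further: composite of spot emission at 667 nm and signal to noise over triplicate slides.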 The note with it: 635 nm fluorescence, higher = more signal.
Chain of Focal adhesion kinase 1 (Homo sapiens) (Q05397 whole entry, looked up): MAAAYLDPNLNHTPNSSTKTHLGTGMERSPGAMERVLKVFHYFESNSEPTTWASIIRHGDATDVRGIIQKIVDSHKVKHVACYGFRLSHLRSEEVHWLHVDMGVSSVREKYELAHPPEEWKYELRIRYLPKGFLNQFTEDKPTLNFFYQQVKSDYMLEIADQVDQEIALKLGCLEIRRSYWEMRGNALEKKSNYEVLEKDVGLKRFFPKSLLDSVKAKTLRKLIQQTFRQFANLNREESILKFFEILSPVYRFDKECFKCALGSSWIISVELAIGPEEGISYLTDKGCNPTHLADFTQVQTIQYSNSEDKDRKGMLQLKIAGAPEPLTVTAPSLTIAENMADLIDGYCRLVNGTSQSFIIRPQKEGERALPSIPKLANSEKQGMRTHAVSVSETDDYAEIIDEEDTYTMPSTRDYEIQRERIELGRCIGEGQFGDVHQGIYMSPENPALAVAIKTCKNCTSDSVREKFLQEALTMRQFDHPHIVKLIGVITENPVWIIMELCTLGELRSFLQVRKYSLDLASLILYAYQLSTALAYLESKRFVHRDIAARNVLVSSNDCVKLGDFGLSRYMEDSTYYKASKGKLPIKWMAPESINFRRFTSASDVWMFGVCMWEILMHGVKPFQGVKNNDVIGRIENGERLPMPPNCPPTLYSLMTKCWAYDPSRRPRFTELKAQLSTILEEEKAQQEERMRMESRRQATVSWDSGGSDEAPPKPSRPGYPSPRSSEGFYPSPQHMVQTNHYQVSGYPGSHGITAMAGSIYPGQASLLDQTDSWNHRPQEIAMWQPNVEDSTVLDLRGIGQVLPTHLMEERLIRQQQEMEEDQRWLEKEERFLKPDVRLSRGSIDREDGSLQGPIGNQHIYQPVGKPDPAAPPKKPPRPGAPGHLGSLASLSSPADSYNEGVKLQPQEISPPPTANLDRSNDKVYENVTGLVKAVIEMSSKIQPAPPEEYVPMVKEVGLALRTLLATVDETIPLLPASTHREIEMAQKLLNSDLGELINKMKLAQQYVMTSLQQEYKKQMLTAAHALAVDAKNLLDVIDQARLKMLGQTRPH
The subject of test [12] is Fibrinogen (Alexa647-labelled). The test is described as follows: Alexa647-fibrinogen binding to printed small molecules – biochemical, small-molecule microarray, 635/667 nm fluorescence, artefact control for SMM control-protein annotation, profiling panel (AID 1131).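 Further: z-score merges 667 nm fluorescence with per-spot signal-to-noise over triplicate slides.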 As to conditions: fibrinogen-A647 binding fluorescence, higher = more signal.
Test [13] deals with Follistatin (Homo sapiens) (UniProt P19883). The test is described as follows: FST protein binding to printed compounds – biochemical, small-molecule microarray, 635/667 nm fluorescence, primary screen (AID 1132). As to conditions: 635 nm fluorescence, higher = more signal.
Chain of Follistatin (Homo sapiens) (P19883 whole entry, looked up): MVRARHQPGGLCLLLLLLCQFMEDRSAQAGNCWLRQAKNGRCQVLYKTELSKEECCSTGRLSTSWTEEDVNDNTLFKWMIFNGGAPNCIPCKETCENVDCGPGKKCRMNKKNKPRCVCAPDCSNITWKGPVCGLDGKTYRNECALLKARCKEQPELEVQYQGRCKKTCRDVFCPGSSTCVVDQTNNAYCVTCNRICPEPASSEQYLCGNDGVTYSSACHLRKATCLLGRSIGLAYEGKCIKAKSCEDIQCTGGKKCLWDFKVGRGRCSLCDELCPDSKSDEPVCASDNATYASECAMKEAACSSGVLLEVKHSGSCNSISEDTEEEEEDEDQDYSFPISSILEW
Test [14] addresses Fibroblast growth factor 2 (Homo sapiens) (UniProt P09038). The test is described as follows: basic fibroblast growth factor binding to printed compounds – biochemical, small-molecule microarray, 635/667 nm fluorescence, primary screen (AID 1133). The note with it: FGF2, fluorescence 635/667, higher = more signal.
Test [15] in a line: JC-1 mitochondrial potential readout, lung cancer cells – cell-based, A549, JC-1 fluorescence, basal, 24 h, 100 nL, profiling panel (AID 1138).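 Further: A549 lung adenocarcinoma cells under basal conditions with no added stimulus; test concentration not given here.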 As to conditions: higher = more signal.
Another test relates to Lefty1. The test is described as follows: Lefty1 protein binding to printed compounds – biochemical, small-molecule microarray, 635/667 nm fluorescence, primary screen (AID 1139). As to conditions: fluorescence 635/667, higher = more signal.
In test [16] the test system is wheat germ agglutinin (Triticum aestivum), Alexa647-labelled. The test is described as follows: Alexa647-WGA lectin binding to printed small molecules – biochemical, small-molecule microarray, 635/667 nm fluorescence, artefact control for SMM control-protein annotation, profiling panel (AID 1140).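 Further: score merges 667 nm feature emission with signal to noise over triplicate slides.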 The note with it: WGA-A647 binding, 635 nm fluorescence, higher = more signal.

Test [17] addresses Luciferin 4-monooxygenase (Photinus pyralis) (UniProt P08659). The test is described as follows: inhibition of purified Photinus pyralis luciferase – biochemical, luminescence, purified enzyme, 2006 set, primary screen (AID 1141).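 Further: cell-free assay with purified firefly luciferase at 100 ng per well in PBS; test concentration not given here.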 As to conditions: purified firefly luciferase, SteadyGlo luminescence, 30 min; higher = more signal, called active from +8 up or from −8 down.

The source made the active and inactive calls.

Chain of Luciferin 4-monooxygenase (Photinus pyralis) (P08659 whole entry, looked up): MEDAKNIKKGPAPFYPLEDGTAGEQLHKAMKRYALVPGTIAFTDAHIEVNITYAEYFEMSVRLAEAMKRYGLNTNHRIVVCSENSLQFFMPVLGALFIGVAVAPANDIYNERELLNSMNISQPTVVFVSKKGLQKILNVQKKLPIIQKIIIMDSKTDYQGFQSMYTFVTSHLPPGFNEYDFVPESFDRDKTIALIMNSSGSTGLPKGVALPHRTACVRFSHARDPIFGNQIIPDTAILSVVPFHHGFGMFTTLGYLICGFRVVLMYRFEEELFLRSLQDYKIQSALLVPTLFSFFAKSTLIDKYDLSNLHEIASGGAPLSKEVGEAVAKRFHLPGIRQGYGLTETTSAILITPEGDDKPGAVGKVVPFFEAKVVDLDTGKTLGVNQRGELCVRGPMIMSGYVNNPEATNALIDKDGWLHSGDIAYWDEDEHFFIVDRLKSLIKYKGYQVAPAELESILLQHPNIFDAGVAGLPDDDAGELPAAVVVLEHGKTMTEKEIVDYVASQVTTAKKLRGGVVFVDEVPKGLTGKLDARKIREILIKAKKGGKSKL
Chain of Fibroblast growth factor 2 (Homo sapiens) (P09038 whole entry, looked up): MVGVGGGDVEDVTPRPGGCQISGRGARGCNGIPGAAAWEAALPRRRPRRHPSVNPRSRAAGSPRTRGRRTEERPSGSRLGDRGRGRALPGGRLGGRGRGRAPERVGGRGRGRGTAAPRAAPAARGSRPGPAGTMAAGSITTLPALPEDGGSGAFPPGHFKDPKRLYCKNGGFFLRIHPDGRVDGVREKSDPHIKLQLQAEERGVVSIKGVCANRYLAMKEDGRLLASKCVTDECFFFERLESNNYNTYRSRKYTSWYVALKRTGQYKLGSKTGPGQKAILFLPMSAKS

For the compound `O=C1O[C@@H](c2ccccc2)[C@@H](c2ccccc2)N2[C@@H](c3ccc(O)cc3)[C@]3(C(=O)Nc4ccc(C#CC5=CCCCC5)cc43)[C@@H](C(=O)NC[C@H](O)c3ccccc3)[C@H]12`, the composite z-score is 0.375 with Albumin (Bos taurus); 0.274 in [2]; 0.0556 in test [3]; 0.401 in [4]; 2.1 in [5]; 0.553 in test [6]. For the same compound, the composite z-score stood at 1.31 in the test on Sam68 (KHDRBS1); 1.13 in test [7]; 1.05 in test [8]; 0.219 in test [9]; 1.19 in test [10]; 0.134 in test [11]. The composite z-score in [12] turned out to be 0.925; in [13] it was 1.45; in [14] it was 1.69; in the test with Lefty1, 0.907; in [16] it was 1. Also, the composite Z-score in test [1] was 0.486 (inactive). The z-score in test [15] is -0.945; in [17], -1.38 (inactive).

With `O=C1O[C@H](c2ccccc2)[C@H](c2ccccc2)N2[C@H]1[C@@H](C(=O)N1CCN(c3ncccn3)CC1)[C@]1(C(=O)Nc3ccc(C#CC4(O)CCCCCC4)cc31)[C@H]2c1ccc(OCCO)cc1`, the composite z-score was 0.0591 with Albumin (Bos taurus); 1.39 in [2]; 0.606 in [3]; 0.62 in test [4]; 3.46 in test [5]; 1.61 in test [6]. For the same compound, the composite z-score in the test on Sam68 (KHDRBS1) was determined as 1.29; in test [7] it was 1.41; in test [8] it was 1.1; in test [9], 1.14; in test [10], 1.23; in test [11], 1.03. For the same compound, the composite z-score in test [12] worked out at 0.966; in [13] it was 1.27; in [14] it was 1.48; in the test with Lefty1, 1.38; in test [16], 1.03. In addition, the composite Z-score in test [1] was 6.42 (inactive). Also, the z-score in test [15] was -1.46; in [17] it was -1.2 (inactive).

Turning to `[N-]=[N+]=Nc1ccccc1[C@H]1OC(c2ccc(OCCCO)cc2)=N[C@@]1(Cc1ccccc1)C(=O)N1CCCCC1`, the composite z-score with Albumin (Bos taurus) was 0.899; in test [2] it was 0.369; in [3] it was 0.208; in test [4], 0.38; in [5] it was 2.36; in test [6], 0.19. For the same compound, the composite z-score worked out at 1.13 in the test on Sam68 (KHDRBS1); 0.618 in [7]; 1.19 in test [8]; 1.55 in test [9]; 1.2 in [10]; 0.724 in test [11]. The composite z-score in test [12] is 0.963; in [13], 1.45; in [14], 1.67; with Lefty1 it was 0.0229; in test [16], 0.945. Also, the composite Z-score in test [1] was 0.498 (inactive). Further, the z-score in [15] is -1.43; in test [17], -6.62 (inactive).

For the compound `COCCOC(=O)N1C(=O)[C@@]2(c3ccccc31)[C@H](C(=O)N1CCN(c3ncccn3)CC1)[C@H]1C(=O)O[C@H](c3ccccc3)[C@H](c3ccccc3)N1[C@@H]2c1ccc(O)cc1`, the composite z-score with Albumin (Bos taurus) is 0.303; in test [2] it was -0.273; in test [3], -0.237; in test [4], 0.597; in [5] it was 1.15; in [6], 0.421. Further, the composite z-score in the test with Sam68 (KHDRBS1) worked out at 1.02; in [7], 0.271; in [8] it was 1.1; in [9], 1.12; in test [10] it was 0.613; in test [11] it was 0.585. Also, the composite z-score in test [12] is 0.675; in test [13], -0.147; in test [14], 0.173; with Lefty1, 0.0567; in [16] it was 0.875. The composite Z-score in [1] is -0.197 (inactive). Also, the z-score in test [15] is -0.189; in test [17], -0.378 (inactive).

For `C[N+](C)(C)CCCC[C@@H]1NC(=O)[C@H]2C[C@@H](C(=O)NCCCCCCN)[C@@H](c3ccc(O)cc3)N2C1=O`, the composite z-score is 0.98 in the test with Albumin (Bos taurus); 0.201 in test [2]; 0.14 in [3]; 0.685 in test [4]; 1.08 in [5]; -0.186 in test [6]. Further, the composite z-score is 1.23 in the test with Sam68 (KHDRBS1); -0.117 in [7]; 1.13 in [8]; 3.15 in test [9]; 1.13 in test [10]; 0.145 in test [11]. Besides, the composite z-score in test [12] is 0.973; in [13], 0.835; in [14] it was 0.299; with Lefty1, -0.046; in test [16], 1.17. The composite Z-score in test [1] was 0.289 (inactive). For the same compound, the z-score in test [15] was 0.792; in test [17], -0.932 (inactive).

`COCCOC(=O)N1C(=O)[C@@]2(c3cc(C#CC4=CCCCC4)ccc31)[C@H](c1ccccc1OCCO)N1[C@H](c3ccccc3)[C@H](c3ccccc3)OC(=O)[C@H]1[C@@H]2C(=O)Nc1nc2ccccc2s1`: the composite z-score with Albumin (Bos taurus) was 0.526; in test [2], 0.158; in [3], -0.0047; in [4], 0.236; in test [5] it was 1.06; in test [6], -0.375. In addition, the composite z-score in the test with Sam68 (KHDRBS1) stood at 1.32; in test [7], 0.454; in test [8] it was 1.15; in test [9] it was 1.16; in test [10] it was 0.96; in [11], 0.96. The composite z-score is 0.868 in test [12]; 1.19 in test [13]; 0.731 in test [14]; 1.09 in the test on Lefty1; 0.754 in test [16]. Further, the composite Z-score in test [1] is -0.243 (inactive). Further, the z-score in [15] was -2.14; in test [17], -2.08 (inactive).
